Screening data as filed in PubChem.
FBA Mtb inh: inhibitors of M. tuberculosis fructose-bisphosphate aldolase | 2.3% of 360,000 active | AID 588726 | inhibition, % at 1 µM | P9WQA3 | purified M. tuberculosis FBA, fluorescence read-out; in the data active = inhibition above about 27%;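 note: 0% = vehicle and 100% = reference inhibitor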
GDH-TPI counter-1: inhibits GDH-TPI coupling enzymes, artifact for Mtb FBA screen; GDH-TPI coupled enzyme counterscreen, NADH absorbance; inhibition, % at 4.8 µM; 1.2% of 360,000 active; AID 588335;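 note: 0% = DMSO wells and 100% = wells lacking the enzyme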
CCHFV vOTU inh: CCHFV vOTU protease inhibition. AID 651958. Pep-AMC fluorescence. 0.55% of 370,000 active. inhibition, % at 11.5 µM; note: 0% = vehicle wells with enzyme and 100% = no enzyme wells
RecA splice inh: blocks M. tuberculosis RecA intein splicing | cell-free RecA intein splicing, fluorescence | inhibition, % (test concentration not listed) | 0.75% of 290,000 active; in the data active = inhibition above about 30%;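 note: 0% = vehicle wells and 100% = reference inhibitor control wells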
Mtb FBA confirm: confirmation of M. tuberculosis fructose-bisphosphate aldolase inhibitors; inhibition, % at 1 µM; purified M. tuberculosis FBA, fluorescence read-out; 78% of 5,600 active; AID 651616; shares compounds with FBA Mtb inh; in the data active = inhibition above about 27%;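 note: 0% = vehicle wells and 100% = reference inhibitor wells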
GDH-TPI counter-2: inhibits GDH-TPI coupling enzymes, flagging Mtb FBA hits | shares compounds with FBA Mtb inh | GDH-TPI coupled enzyme counterscreen, fluorescence | inhibition, % at 1 µM | 81% of 5,600 active; in the data active = inhibition above about 10%
Starred values were filed as active, the others as inactive; · = not tested or not shown; + = active, no number. Most compounds without a hit are left out; they make up all but 4.2% or so of the library. Cut-off read from the data, not from the text of the source, unless noted: active = inhibition above about 30%; inactive = the rest.

SMILES	FBA Mtb inh	GDH-TPI counter-1	CCHFV vOTU inh	RecA splice inh	Mtb FBA confirm	GDH-TPI counter-2
CC(=O)Nc1ccc2c(c1)[nH]c(=O)c1ccccc12	49.8*	19.7	-14.0	·	64.3*	44.8*
CC1(C(=O)NS(=O)(=O)c2cccc(C#N)c2)CCN1C(=O)C1CCCCC1 (stereo not given)	-0.7	2.6	1.2	·	·	·
CCN1CCN(C(=S)Nc2cc(C(=O)OC)ccc2C(=O)OC)CC1	31.4*	15.2	-38.4	-1.1	134.5*	115.4*
CCCCC1OC23CCCCC2C(C#N)(C#N)C1(C#N)C(=N)O3 (stereo not given)	45.1*	-14.8	-73.8	-139.0	64.2*	50.8*
COC(=O)[C@H](CCSC)NC(=O)c1cc2c(cn1)[nH]c1ccccc12	14.3	9.9	-1.7	-0.1	·	·
CCN(CCC(=O)Nc1cc(OC)ccc1OC)Cc1ccccc1	·	·	4.1	·	·	·
CO[C@@H]1[C@@H](OC(N)=O)[C@@H](O)[C@H](Oc2ccc3c(O)c(NC(=O)c4ccc(O)c(CC=C(C)C)c4)c(=O)oc3c2C)OC1(C)C	2.5	8.8	-1.9	·	·	·
COc1cc(C(=O)NCCNc2nc3c(C)cccc3cc2C#N)cc(OC)c1OC	1.2	-1.3	-19.0	·	·	·
COc1ccc(-c2cnc3cccnn23)cn1	29.4*	-3.6	-39.0	·	-8.1	-6.7
CC(=O)Nc1nnc(-c2ccccn2)o1	31.2*	-1.9	-6.3	-0.1	+	152.6*
CC(c1cccs1)N(Cc1ccco1)C(=S)Nc1ccc(F)c(Cl)c1 (stereo not given)	37.9*	-4.9	11.9	26.6	+	143.9*
COc1ccc(N2C(=O)c3ccccc3NC23CCCCC3)cc1	36.6*	-2.4	-21.6	2.7	110.8*	108.8*
Cc1cc(=O)[nH]c2ccc(S(=O)(=O)N3CCOCC3)cc12	71.8*	-4.2	-10.2	-1.6	123.9*	137.0*
COCCn1c(-c2ccc(-c3ccccc3Cl)o2)nc2c1c(=O)[nH]c(=O)n2CC(C)C	8.4	0.0	7.4	1.3	·	·
Cc1ccc2nc(-c3ccc(NC(=O)CN4CCN(C(=O)c5ccco5)CC4)cc3)sc2c1	45.6*	24.0	-50.6	-2.0	+	+
Cc1cc(N2CCOCC2)nc2ccc(NC(=S)NC(C)C)cc12	36.6*	7.9	-6.5	-11.7	108.2*	96.0*
N#CCSc1ccccc1NC(=O)CN1C(=O)C2CC=CCC2C1=O (stereo not given)	3.0	6.0	-5.3	·	·	·
CCN1C(=O)C2(C(C(=O)c3cc4ccccc4o3)=C(O)C(=O)N2CCCN2CCOCC2)c2ccccc21 (stereo not given)	2.1	7.2	-7.0	-7.7	·	·
Cc1cccc(C=Nc2ccc3c4c(cccc24)CC3)c1O	36.5*	-0.7	17.5	-4.3	54.4*	54.5*
COCCCNC(=O)c1cc2c(-c3ccc(Cl)cc3)nn(C)c2s1	74.0*	19.7	-14.5	3.8	76.8*	73.1*
COc1ccc(OC)c(/C=N/NC(=O)C(O)c2ccccc2)c1 (stereo not given)	101.0*	14.7	-165.2	-3.5	82.5*	62.4*
CN(C)c1nc(-c2ccccc2)c2cnn(Cc3ccccc3)c2n1	43.6*	2.0	-20.5	-11.3	121.1*	111.9*
O=C(O)CCn1c(SCCc2ccccc2)nc2ccccc21	-1.2	4.4	6.0	-1.5	·	·
COc1ccc2c(c1)c(C(C)=O)c(C)n2-c1ccccc1OC	5.0	5.4	-6.6	-0.2	·	·
COC(=O)c1sccc1NC(=O)Nc1cccc(C)c1C	-2.2	0.3	-16.6	0.3	·	·
SMILES	FBA Mtb inh	GDH-TPI counter-1	CCHFV vOTU inh	RecA splice inh	Mtb FBA confirm	GDH-TPI counter-2
O=C(/C=C/c1ccco1)NCC(=O)N/N=C/c1ccccc1[N+](=O)[O-]	-3.9	17.6	-6.8	-1.9	·	·
CN1CCN(C(=O)CSc2nc(-c3cccs3)ccc2C#N)CC1	49.7*	27.9	-27.2	0.2	+	+
CCC(C)N(C(=O)CN1C(=O)C2CCCCN2C(=O)c2ccccc21)C(C)CC (stereo not given)	·	·	0.6	·	·	·
COc1ccc(CCNC(=O)COc2cc(C)cc3oc(=O)cc(C)c23)cc1OC	5.4	9.4	4.7	-1.6	·	·
COc1ccccc1NS(=O)(=O)c1cccc(C(=O)N2CCCC2)c1	0.5	-3.5	6.2	·	·	·
COc1cc(/C=N/n2cc(-c3ccccc3)[nH]c2=S)cc(OC)c1O	42.9*	26.2	5.7	-8.0	79.9*	64.0*
COCCNC(=O)C1(C)CCCN(Cc2cccc(OC(=O)c3ccccc3)c2)C1 (stereo not given)	-0.4	8.0	-8.6	·	·	·
CCN(CC)c1ccc(/C=N/NC(=O)c2ccc(Br)o2)cc1	-2.3	22.1	-2.8	1.2	·	·
Cn1c(=O)c2cc(NC(=O)NCc3ccccc3)ccc2n1C/C=C/c1ccccc1	77.2*	7.1	-42.9	·	98.7*	60.3*
O=c1[nH]cnc2sc3c(c12)CCN(Cc1ccccc1)C3	47.4*	14.7	-47.1	-35.0	121.6*	94.1*
CC(C)C(=O)Nc1cccc(-c2cn3ccccc3n2)c1	0.9	7.9	17.8	3.5	·	·
CCN(CC)c1ccc(-c2n[nH]c(=S)n2-c2ccccc2)cc1	37.0*	7.5	-0.5	1.5	86.1*	68.2*
Cc1cc(/C=C2/C(=O)NC(=O)N(C)C2=O)c(C)n1-c1ccccc1	-1.9	3.8	-7.7	-5.1	·	·
COc1ccccc1C(=O)NNC(=O)CN(C)S(=O)(=O)c1ccc(Cl)cc1	-2.0	3.9	-1.9	·	·	·
O=C(/C=C/c1ccc(Cl)cc1Cl)c1nc2ccccc2[nH]1	-2.4	13.7	0.5	-1.1	·	·
S=c1[nH]nc(-c2cccs2)n1Cc1ccccc1	28.0*	-0.6	19.2	0.7	86.1*	59.4*
COc1ccccc1CCN=C(N)NS(=O)(=O)c1ccccc1F	50.9*	2.7	5.3	5.4	+	174.8*
COc1ccccc1Oc1nc(-c2ccccc2)cc(C)c1S(C)(=O)=O	64.0*	21.0	12.7	0.5	37.2*	42.5*
COCCCNc1nc(SCc2ccccc2)nc2sc3c(c12)CCC3	33.8*	18.3	1.1	3.3	96.9*	77.7*
CC(=O)NC(=S)Nc1ccc(-c2nc3ccc(C)cc3s2)cc1	6.5	4.6	-7.6	-4.3	·	·
COc1ccc(/C=N/NC(=O)c2cc(-c3ccccc3OC)nc3ccccc23)cc1COC(C)=O	-0.8	10.6	16.9	8.1	·	·
c1cc(-c2cccs2)nc(-c2cccs2)c1	1.3	5.0	-1.9	·	·	·
CCN(CC)c1ccc(/C=N/NC(=O)c2cccc(S(=O)(=O)Nc3ccccc3OC)c2)cc1	-0.8	18.2	6.3	-11.7	·	·
O=C(COc1ccc2ccc(=O)oc2c1)N1CCN(c2ccc(F)cc2)CC1	-2.4	-2.6	4.2	2.7	·	·
COc1ccc2oc(C(=O)NCC3CCCO3)c(C)c2c1 (stereo not given)	24.6	3.0	-0.6	3.6	·	·
CN1CCN(Cc2c(O)ccc3c(-c4ccccc4)cc(=O)oc23)CC1	3.2	10.6	-12.2	-44.8	·	·
